NPR1 antag – Natriuretic polypeptide receptor (hNpr1) antagonism - Primary qHTS | Atrial natriuretic peptide receptor 1 (Homo sapiens), P16066 | HEK293 hNpr1 GloSensor cGMP, ANP-stimulated luminescence | Potency, µM (highest dose often 46.3 µM), for the others: top-dose activity change, negative = inhibition, usual class: inhibitors | 76,000 compounds, 1.6% hits | AID 1347048, 2019; calls by dose curve; further: on the % scale 0 is the no-effect control and ±100 the full control effect; nearly all actives have a fitted effect of over 60% in size
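Compound pre-incubated 30 min at room temperature on GloSensor-loaded HEK293 cells stably carrying hNpr1 and the pGS-40F cGMP biosensor. Stimulation uses hNppA at 0.1 nM final; luminescence is taken at baseline and 20 min post-agonist.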
HEK293 tox – Cytotoxic Profiling in HEK 293 Cell Line of Diverse Libraries Using Quantitative High-Throughput Screening | AID 1345083, 2018 | HEK 293 viability, ATP luminescence (CellTiter-Glo), 48-72 h | Potency, µM (series often up to 115 µM), for the others: at the highest dose activity change, negative = cytotoxicity, most hits filed as inhibitors | 94,000 compounds, 6.6% hits; further: on the % scale 0 is the no-effect control and ±100 the full control effect; nearly all actives have a fitted effect of over 60% in size
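Luminescence from cellular ATP, measured with CellTiter-Glo, indicates HEK 293 viability. Cells plated at 250 cells/well are treated with compound for 48 or 72 hr at 37 degree Celsius before reagent addition.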
FLuc inh-1 – Firefly luciferase inhibition profiling of diverse chemical library using quantitative high-throughput screening; 76,000 compounds, 2.5% hits; purified P. pyralis luciferase, luminescence, biochemical; AID 1347043, 2019; Luciferin 4-monooxygenase (Photinus pyralis), P08659; Potency, µM (series often up to 115 µM), actives largely listed as inhibitors; further: on the % scale 0 is the no-effect control and ±100 the full control effect; nearly all actives have a fitted effect of over 65% in size
Target sequence (P08659 whole entry, looked up): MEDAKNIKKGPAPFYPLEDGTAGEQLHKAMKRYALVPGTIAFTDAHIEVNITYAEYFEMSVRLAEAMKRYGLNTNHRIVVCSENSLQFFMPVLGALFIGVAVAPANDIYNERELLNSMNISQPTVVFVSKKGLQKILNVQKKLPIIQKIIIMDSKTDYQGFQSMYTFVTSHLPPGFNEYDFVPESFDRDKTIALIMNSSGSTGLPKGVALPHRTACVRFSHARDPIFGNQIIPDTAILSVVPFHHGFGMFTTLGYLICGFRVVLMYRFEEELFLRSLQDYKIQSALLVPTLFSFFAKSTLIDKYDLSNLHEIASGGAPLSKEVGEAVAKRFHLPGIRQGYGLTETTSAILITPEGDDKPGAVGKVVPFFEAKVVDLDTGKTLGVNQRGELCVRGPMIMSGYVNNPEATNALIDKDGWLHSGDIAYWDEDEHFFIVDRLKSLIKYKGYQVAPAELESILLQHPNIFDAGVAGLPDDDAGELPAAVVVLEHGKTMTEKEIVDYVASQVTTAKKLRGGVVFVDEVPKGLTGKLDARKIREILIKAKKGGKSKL
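Biochemical qHTS: compound (6-point titration) added to 10uM D-luciferin plus 10uM ATP in Tris acetate pH 7.5 buffer with Mg, Tween-20 and BSA, then purified enzyme at 10nM; light output imaged.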
GPT2 inh – Primary qHTS assay for inhibitors of Glutamate pyruvate transaminase 2 (GPT2) | Recombinant GPT2, coupled pyruvate oxidase/HRP Amplex Red fluorescence | Potency, µM (titrated, usually from 57.7 µM), for the others: at the top dose activity change, negative = inhibition, hits mostly inhibitors | 100,000 compounds, 0.25% hits; further: on the % scale 0 is the no-effect control and ±100 the full control effect; nearly all actives have a fitted effect of over 60% in size
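GPT2 10ng/uL, a-KG 250uM, L-Ala 2mM, HEPES pH7.5 + 0.0001% Tween; 30 min RT. Then Amplex mix (PO/HRP/ThPP), 30 min RT dark, fluorescence. AOA 50uM used as positive control.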
NIH3T3 tox – Cytotoxic Profiling in NIH 3T3 Cell Line of Diverse Libraries Using Quantitative High-Throughput Screening | NIH 3T3 viability, CellTiter-Glo ATP luminescence, 48-72 h | Potency, µM (doses to about 96.7 µM), for inactives: at the top dose activity change, negative = cytotoxicity, actives largely listed as inhibitors | 94,000 compounds, 4.3% hits; further: on the % scale 0 is the no-effect control and ±100 the full control effect; nearly all actives have a fitted effect of over 55% in size
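NIH 3T3 cells at 400 cells/well received 23 nL of compound by pintool and were incubated 48 or 72 h at 37 °C. Viability was read as ATP-coupled CellTiter-Glo luminescence.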
FLuc SDR -ATP – Firefly luciferase (FLuc-C-HiBiT) SDR gain of signal screen - without ATP. Purified FLuc-C-HiBiT, Nano-Glo HiBiT luminescence, no ATP. AID 1963318, 2024. Potency, µM (highest dose often 32.7 µM), for inactives: top-dose activation (signal gain), hits mostly activators. 1,300 compounds, 7.8% hits. shares compounds with FLuc inh-1; further: nearly all actives have a fitted effect of over 55% in size
FLuc SDR ATP – Firefly luciferase (FLuc-C-HiBiT) SDR gain of signal screen - plus ATP; shares compounds with FLuc inh-1; purified FLuc-C-HiBiT + ATP, HiBiT complementation luminescence; Potency, µM (highest dose often 32.7 µM), without a hit: at the top dose activation (gain of signal), hits mostly activators; 1,300 compounds, 8.7% hits; AID 1963319, 2024;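 further: signal reports ligand binding via conformational change of the enzyme rather than luciferase catalysis; % of control where 0% means no effect; nearly all actives have a fitted effect of over 55% in size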
FLuc inh-2 – Firefly luciferase (FLuc-C-HiBiT) enzymatic inhibition screen - Functional assay; shares compounds with FLuc inh-1; AID 1963320, 2024; purified FLuc-C-HiBiT enzyme, luciferin luminescence; Potency, µM (series often up to 32.7 µM), for the others: at the highest dose activity change, negative = inhibition, most hits filed as inhibitors; 1,300 compounds, 42% hits; further: on the % scale 0 is the no-effect control and ±100 the full control effect; nearly all actives have a fitted effect of over 70% in size
Starred values were filed as active, the others as inactive; i = inactive; ? = inconclusive; / = no result given; [ ] = dose if it differs, or a comment. Hits are enriched below; roughly 10% of the tested compounds scored in any of these assays. Unless noted, the call rests on the fitted dose curve; in most records, active means well fitted curve in the direction sought with a large enough effect; inconclusive means small, poorly fitted or top-dose-only effect, or another doubt; inactive means no such curve, though single readings can be large; an effect the other way counts as inactive or inconclusive. Potency means the concentration at half of the fitted maximal effect.

SMILES | NPR1 antag | HEK293 tox | FLuc inh-1 | GPT2 inh | NIH3T3 tox | FLuc SDR -ATP | FLuc SDR ATP | FLuc inh-2
CCOc1ccc(S(=O)(=O)n2c(C)nc3ccccc32)cc1 | / | / | / | -4%[27.3 µM] | / | / | / | /
O=C(NCc1ccc2c(c1)OCO2)c1cc(-c2cc(Cl)cc(Cl)c2)c2cccn2n1 | / | ? | / | -5% | -10% | / | / | /
COc1cccc(-c2cn3ncsc3n2)c1 | / | / | / | / | / | 22% | 16% | ?
O=C(O)C1CN(Cc2ccc(-c3nc4cc(Cc5ccccc5F)ccc4s3)c(F)c2)C1 | / | / | / | -4%[11.5 µM] | / | 15%[5.62 µM] | 9%[5.62 µM] | 4%[5.62 µM]
CC(C)c1cnc(-c2ccncc2)[nH]1 | / | -6%[230 µM] | / | 1%[88.5 µM] | -17%[174 µM] | / | / | /
O=C(NCCc1ccccc1)c1ccc2c(c1)nc1n2CCOC1 | / | / | / | / | / | ? | ? | 8.8µM*
CN(Cc1ccccc1C(F)(F)F)Cc1ccnn1C | -1%[70.6 µM] | ? | i | -19%[88.5 µM] | -19%[138 µM] | / | / | /
Cc1cc(F)ccc1NC(=O)c1cc(-c2ccc[nH]2)n[nH]1 | 1% | ? | 40µM* | 0% | -18% | / | / | /
CCN(CC)C(=O)N1CCOC(c2ccc3cc(OC)ccc3c2)C1 (configuration not stated) | 11µM* | ? | 1.6µM* | 5% | ? | 30% | ? | 5.6µM*
COc1ccc(Nc2ccnc(N3CCCC(C(=O)NCC(F)(F)F)C3)n2)cc1 (configuration not stated) | / | ? | / | -13% | ? | / | / | /
COC(=O)c1ccc2c(c1)/C(=C/c1cc(Br)c(O)c(Br)c1)C(=O)N2 | / | / | / | / | / | 5% | 2% | 9.9µM*
COc1ccc(NC(=O)N2CCc3c(C(=O)NCc4ccncc4)cccc32)cc1 | 11µM* | ? | 1.3µM* | i | ? | 12µM* | 0.88µM* | 0.62µM*
C=CCCC(=O)N1CCOc2c(O)cc(-c3nc4ccccc4s3)cc2C1 | -26% | 50µM* | ? | -2% | ? | 12% | 9% | -17%
C[S+](=O)([O-])CCn1ncc2cc(OCc3cccc(-c4cccc(O)c4)c3)ccc21 | ? | 71µM* | 4µM* | 5%[88.5 µM] | ? | 25%[49.3 µM] | 15%[49.3 µM] | ?

Screening results (PubChem)
